Screen size: about 300,000 compounds; about 37,000 (12%) were called active. The list comes from a sample in which actives are over-represented; it also holds similar structures and randomly drawn compounds. Unmarked numbers belong to inactive results. No stated cut-off is given here; in the data, active means max response mostly above about 13% (no sharp cut-off); inactive means mostly below about 14%.

The test can be described thus: Cycloheximide Counterscreen for Small Molecule Inhibitors of Shiga Toxin. Further: read at 38.3 µM for the half of the compounds with a filed dose; 0% is about no effect. Particulars: cell reporter, cycloheximide protein synthesis inhibition counterscreen; active compounds read high.
Take `Cn1c(SCC(=O)N2CCCCC2)nc2c(c1=O)SCC2`: the max response was 9.54%.
In the case of `Cc1ccc(-c2nn(-c3cccc(F)c3)cc2CNCCc2ccncc2)o1`, the max response is 5.75%.
On to `O=C(/C=C/c1ccc(N2CCOCC2)cc1)c1ccccc1`, for which the max response was 46.4% (active).
On to `COc1ccc(NC(=O)Cn2c(-c3ccc(OC)cc3)cn(-c3ccc(C)cc3)c2=O)cc1`, for which the max response is 27.2% (active).
`CSCc1ccc(C(=O)Nc2cc(C)cc(C)c2)cc1`: the max response was 41.7% (active).
With `COc1ccc(NS(=O)(=O)c2ccc(F)cc2F)cn1` the figure was -4.72%; with `CN(C)CCCNC(=O)c1cc(C(=O)Cc2ccc(Cl)cc2)c[nH]1`, 0.733%; with `CCCS(=O)(=O)Nc1ccc(-c2cn3c(n2)SCC3)cc1`, 1.28%.
With `Cc1ccc(S(=O)(=O)N(NC2=NS(=O)(=O)c3ccccc32)C(=O)c2ccccc2)cc1` the figure was -4.47%.
With `COc1ccc(/C=C/C(=O)Nc2ccc(C34CC5CC(CC(O)(C5)C3)C4)cc2)cc1OC` the figure was 36.8% (active).
In the case of `COc1ccc(NC(=O)c2c(SC)nsc2SC)cc1`, the max response was -1.45%.
With `Fc1ccc(Cl)cc1-c1nc(Nc2ccncc2)c2nccnc2n1` the figure was 1.12%; with `Cc1ccc2nc3c(cc(C(=O)NCCc4ccccc4)c(=N)n3CC3CCCO3)c(=O)n2c1` (configuration not stated), -3.51%.
With `CCOc1cccc2c1OC1(CCCCC1)N1N=C(c3cccnc3)CC21` (configuration not stated) the figure was 40.7% (active).
With `COc1ccc(CCNC(=O)CSc2nnc(CNC(=O)c3cccs3)o2)cc1OC` the figure was -3.82%; with `COc1cccc(C(=O)NC(=O)Nc2nc(C)cc(C(F)(F)F)n2)c1`, -1.67%; with `O=C(NC1CCCC1)C1CC(=O)N(c2ccc(F)cc2)C1` (configuration not stated), -4.78%.
Regarding `Cc1cccc(NC(=O)C2CCCN(C(=O)Nc3ccc(F)cc3)C2)c1C` (configuration not stated), the max response is -3.65%.
With `CC1CCc2c(sc3nc4n(c(=O)c23)CCS4)C1` (configuration not stated) the figure was 31.9%.
Take `COCCNC(=O)C1CCN(C(=O)C2CC(=O)N(c3ccc(C)cc3)C2)CC1` (configuration not stated): the max response is 1.44%.
With `CCOC(=O)/C(=C\c1ccc([N+](=O)[O-])cc1)C(=O)c1cc(C(C)=O)c(Nc2ccccc2)s1` the figure was -4.46%; with `COc1cccc(C(=O)c2cc3ccc(O)cc3oc2=O)c1`, 7.25%; with `Oc1ccc2nc(Cc3ccccc3)[nH]c2c1`, 20.5% (active).
With `Cc1cc(C)c(C(=O)CSc2nc(C)cc(=O)[nH]2)c(C)c1` the figure was 6.02%.
Regarding `O=C(NCC(c1cccs1)N1CCOCC1)c1cc(-c2ccccn2)nc2ccccc12` (configuration not stated), the max response is -1.88%.
On to `CC(C)C(=O)NCc1cc(-c2ccc(Cl)cc2)no1`, for which the max response is 8.48%.
With `COc1ccc(C2c3[nH]c4ccccc4c3C[C@H]3C(=O)N(CC(C)C)CC(=O)N23)c(OC)c1` (some centres not stated) the figure was -3.45%.
With `CCCCc1nc2cc(C(=O)N3CCCCC3CCO)ccc2o1` (configuration not stated) the figure was 45.9% (active); with `O=C(CSc1nc2nccnc2c(=O)n1Cc1cccs1)Nc1ccccc1F`, 18.8%.
As to `O=C(Nc1nnc(SCc2ccccc2Cl)s1)c1cccc([N+](=O)[O-])c1`, the max response was -4.31%.
With `Cc1cc(Cl)ccc1OCCCC(=O)Nc1cccc(-n2cnnn2)c1` the figure was 1.51%.
With `COC(=O)c1ccc(COc2ccc(C#N)cc2)o1` the figure was 0.875%; with `O=C(Nc1nnc(CCOCCOCCc2nnc(NC(=O)c3ccco3)s2)s1)c1ccco1`, -1.29%; with `COc1ccc(/C=C2\SC(=S)N(CCC(=O)Nc3cccc(C(=O)O)c3)C2=O)cc1OC`, 1.51%.
With `Cc1c(C(=O)N(C)CCc2cnn(C)c2)oc2c(F)cccc12` the figure was -2.99%; with `O=C(CSCc1cccs1)N1CCCC1`, 31.1% (active).
For the molecule `COc1ccc(C(=O)Nc2cc(C)c(NC(=O)c3ccccc3OC)cn2)cc1`, the max response is 9.29%.
With `O=C(CSc1nnnn1-c1ccc(O)cc1)N1N=C(c2ccc3ccccc3c2)CC1c1ccccc1` (configuration not stated) the figure was 6%; with `O=C(CSc1nccc(=O)[nH]1)Nc1ccc(N2CCOCC2)c(Cl)c1`, -2.31%.
With `CCN1C(=O)C(CC(=O)Nc2cc(C)ccc2C)SC1=Nc1ccc(S(N)(=O)=O)cc1` (configuration not stated) the figure was -7.73%.
With `CCCc1ccc(OCCNC(=O)c2ccccc2Br)cc1` the figure was 16.2% (active).
Take `O=C(Nc1ccc(N2CCCC2=O)cc1)c1cncc(Br)c1`: the max response is 1.75%.
With `Cc1ccc(N2C(=O)CN=C2Nc2nc(C)cc(C)n2)cc1` the figure was -2.81%; with `CCS(=O)(=O)c1cc([N+](=O)[O-])c(Sc2ccccc2N)s1`, 52.5% (active); with `Cc1ccc(NC(=S)N/N=C2/CCCc3c(C)cc(C)cc32)cc1`, -1.84%.
With `O=C(Nc1ccccc1)O/N=C1\CCCCC1c1ccc([N+](=O)[O-])cc1[N+](=O)[O-]` (configuration not stated) the figure was -0.778%.
With `Oc1ccccc1-c1cc(-c2ccc(Cl)cc2)n[nH]1` the figure was 29% (active); with `CCCCC(CC)CNC(=O)C(=O)C1C(=O)Nc2ccccc21` (configuration not stated), 15.4%.
In the case of `COc1cccc(N(CC(=O)NC2CCCC2)C(=O)CCCC(=O)Nc2ccccn2)c1`, the max response is -1.64%.
With `CC1(C(=O)NCCc2c[nH]c3ccccc23)C=CC2(CCCCC2)N1C(=O)c1ccccc1` (configuration not stated) the figure was 17.5%; with `CCC(C(=O)Nc1ccc(C(C)C)cc1)c1ccccc1` (configuration not stated), -1.28%.
With `COc1ccc(/C=C/c2nnc(NC(=O)C(C)C)s2)cc1` the figure was 13.9% (active).
With `COc1ccc(Cc2nnc(NC(=O)Cc3cccs3)s2)cc1` the figure was 12.7%; with `COc1cccc(/C=N\Nc2nncc(-c3ccccc3)n2)c1`, 6.58%; with `CCN(C(=O)CSc1nc2ccccc2n1CC)C1CCS(=O)(=O)C1` (configuration not stated), 1.92%.
Turning to `Cn1c(=O)n(C)c2cc(S(=O)(=O)N3CCCc4ccccc43)ccc21`, the max response is -0.606%.
With `COc1ccccc1CNC(=O)c1ccc(CS(=O)(=O)c2ccccc2)o1` the figure was -1.73%; with `CN(Cc1ccccc1Cl)C(=O)C1CCC(=O)N(CCc2cccc(F)c2)C1` (configuration not stated), 10%.
With `O=C(C1CCC1)N1CCN(c2ccccc2)CC1` the figure was -0.903%; with `C=CS(=O)c1sc(Cl)c(N2CCOCC2)c1[N+](=O)[O-]` (configuration not stated), -4.64%.
With `CCCCNC(=S)N/N=C1\CCCCc2ccccc21` the figure was -5.15%; with `O=C(C1CC(=O)N(c2ccc(Br)cc2)C1)N1CCCC1` (configuration not stated), 4.73%; with `COc1ccc(-c2nc3ccccc3c(=O)n2CCc2ccc(O)cc2)cc1`, 17.7%.
With `Cc1nc2nc(CSc3nc4ccccc4s3)cc(=O)n2[nH]1`, the max response is -7.38%.
On to `COc1ccc(CCNC(=S)NC(=O)/C=C/c2ccc(C)cc2)cc1OC`, for which the max response is 9.56%.
With `Cc1cc(C)cc(NC(=O)NCc2ccccn2)c1` the figure was -2.88%; with `COc1ccccc1CCNS(=O)(=O)c1cn(C)nc1C`, 1.23%.
With `Fc1ccc(CNc2nc3ccccc3n3nnnc23)cc1` the figure was 13.3% (active); with `O=C(c1ccccc1)N1CCN(C(=O)N2CCCCC2)CC1`, -3.32%.
With `CCN(C(=O)Cc1nc(N)n[nH]1)C1(C(=O)Nc2ccccc2)CCCCC1` the figure was -6.07%; with `CC(OC(=O)CN1C(=O)COc2ccccc21)C(=O)NCc1ccc(F)cc1` (configuration not stated), -2.2%; with `Cc1cccc(NC(=O)c2cccc(C(=O)Nc3cccc(C)c3C)n2)c1C`, -2.9%.
On to `Brc1ccc(C2CC(c3ccccc3)=Nc3ccccc3N2)cc1` (configuration not stated), for which the max response was 43.8% (active).
With `COc1ccccc1C(=O)Nc1cccc(C(=O)N2CCOCC2)c1` the figure was -2.39%.
`COC(=O)C1=C(O)/C(=C/c2ccc(OCC(=O)Nc3ccccc3)cc2)N=C1C`: the max response is -5.16%.
With `COc1ccc2cc(C(=O)NCC3CCCO3)[nH]c2c1` (configuration not stated) the figure was 62.1% (active); with `O=C(c1ccc(Cl)cc1)c1cnc(Nc2ccccc2)s1`, 8.33%.
With `CS(=O)(=O)c1ccc2nc(NC(=O)c3ccc(N4CCCC4=O)cc3)sc2c1` the figure was -2.38%; with `Cc1ccccc1N1CCN(CC(=O)NCc2ccc(Cl)cc2)CC1`, -1.19%.
With `CCOc1ccc(NC(=O)NNC(=O)c2ccc(Cl)cc2Cl)cc1` the figure was -2.33%; with `Cc1ccnc(NC(=O)CCC(=O)N(CC(=O)NCc2ccccc2)Cc2ccco2)c1`, -2.62%.
Consider `Cc1cccc(C(=O)NCCCN(C)CCCNC(=O)c2cccc(C)c2)c1`, for which the max response was -0.372%.
`CC(=O)c1cc(CN2CCC(C(=O)Nc3cccc(-c4cscn4)c3)CC2)cs1`: the max response is 1.1%.
With `COc1cccc(C(=O)Nc2cc3c(cc2Br)OCCCO3)c1` the figure was 86.1% (active); with `Cc1cc(C(=O)NC2CC(C)(C)Cc3c2cnn3-c2ccccc2)n[nH]1` (configuration not stated), 3.28%; with `COc1ccc(-c2cc(=O)oc3cc(OC(C)C(=O)NCC4CCC(C(=O)O)CC4)ccc23)cc1` (configuration not stated), -2.31%.
`Nc1nnnn1/N=C/c1cccc(Br)c1`: the max response is -1.37%.
With `O=c1[nH]c(CSc2ccccc2)nc2c1oc1ccccc12` the figure was -1.34%.
With `Cc1ccc(SCC(=O)NNC(=O)c2ccc(S(C)(=O)=O)cc2)cc1` the figure was 5.01%; with `CC(=N\NC(=O)c1cc(Br)ccc1O)/C(=N/O)C(=O)Nc1ccccc1`, 23.2% (active); with `Cc1cccc(CSc2nc3c(c(=O)n2C)SCC3)c1`, 8.73%.
With `COc1ccc(C(=O)n2nc(C)c(Br)c2C)cc1OC` the figure was -2.74%.

The record behind these values is PubChem BioAssay AID2314 (National Center for Advancing Translational Sciences (NCATS), 2010).
